system: FXR:RXRa (NR concentration 270 nM, RXRa partner concentration 90 nM); experiment: PBM binding z-score (relative to random genomic background probes); higher = stronger binding; sequences stand for … in GC…GCGATTGACAGCGTAGAATGAAGG
Outline: (§1)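 Regression normalization was applied to scanned fluorescence from custom Agilent 4×180K protein-binding microarrays. Before scanning, arrays were incubated 1 h with ligand-free nuclear receptor dimers, and binding was detected with antibodies against each partner (one per run). Binding z-scores use the random background probes as reference.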

Question: For TATACAGGGTCAAATGCCAGAGTACGAATGTCGA, which PBM binding z-score is on record?
Answer: Its PBM binding z-score is 7.66.

Question: Which PBM binding z-score does the source give for GTACCAAGGTGAATAGGTCGTTCATGAGTAGGCG here?
Answer: The PBM binding z-score was 0.8.

Question: How did the PBM binding z-score turn out when GCTTACGGGTCAAAGGTTCTAGCATGAATAGAAT was run?
Answer: The PBM binding z-score was 6.11.

Question: For CTCAAAAGGTCGGTTGAGGTGAGTATACGGATAA, which PBM binding z-score is on record?
Answer: Its PBM binding z-score is 2.63.

Question: GGAACGAGGGCAAGTTGATAACAGAGTTTGATGG was tested. Which PBM binding z-score did it give?
Answer: The PBM binding z-score was 0.773.

Question: With CCTGCTAGGTCATGGTCAGCCAATCTACAGTATG as the sequence, how does the PBM binding z-score read?
Answer: Its PBM binding z-score is 3.64.

Question: With ACTCGGAGGACAAAGGTCGGAGCTACGCCAGTGA as the sequence, how does the PBM binding z-score read?
Answer: Its PBM binding z-score is 0.927.

Question: CCTACTGGGCCAAAAAGGTCAGTGATGCCGATAA was tested. Which PBM binding z-score did it give?
Answer: Its PBM binding z-score is 1.31.

Question: Which PBM binding z-score does the source give for TGAATGAGGTTAAAGATCAGGGTACGTGGCGTCG here?
Answer: The PBM binding z-score was 2.96.

Question: With GATGCAGGGTCAGCTAGAGGCCAGAGTATGGAAA as the sequence, how does the PBM binding z-score read?
Answer: Its PBM binding z-score is 4.25.

Question: For TCTCGGAGGACACGAAAGGTCAAAGCTCGACATC, which PBM binding z-score is on record?
Answer: The PBM binding z-score was 4.46.

Question: ACTAGCAGGCCAAGTTTGTGTCACTCAAACAAAG was tested. Which PBM binding z-score did it give?
Answer: The PBM binding z-score was -0.566.

Question: CCTCGGAGGGCAGAAGGTCAGAGCTGTCCGCTTT was tested. Which PBM binding z-score did it give?
Answer: The PBM binding z-score was 1.58.

Question: For GCGGCTAGGTCAGGTTGGTCAGCTAACGGGTACG, which PBM binding z-score is on record?
Answer: The PBM binding z-score was 1.14.

Question: With CTCGAAAGGTCGGTTGAGGTGAGTATGCGGATAA as the sequence, how does the PBM binding z-score read?
Answer: The PBM binding z-score was 2.51.

Question: Which PBM binding z-score does the source give for TCTAGTTGGTCAAAGGGCACACACTCGAAATGCG here?
Answer: Its PBM binding z-score is 1.38.

Question: Which PBM binding z-score does the source give for TCATATAGGTAAAAGTTGAAAGTCGGTGTGGTAA here?
Answer: The PBM binding z-score was 1.54.

Question: How did the PBM binding z-score turn out when CAAACTAGGTCAAGAGGTCAAAGTGCGCTTCCCG was run?
Answer: The PBM binding z-score was 7.08.

Question: How did the PBM binding z-score turn out when TTACCAAGCTGAAAGGTCGTTGATGCACGCCTTG was run?
Answer: The PBM binding z-score was 0.616.

Question: Which PBM binding z-score does the source give for CTCGAAAGGTCGGCTGAGGTGAGTATACGGATAA here?
Answer: The PBM binding z-score was 3.7.

Question: Which PBM binding z-score does the source give for ATATGTAGGCTAAGGGTCATTCAGGTTGGTTCGC here?
Answer: Its PBM binding z-score is 3.79.

Question: TCGAGTAGGTTACCAATCGGGCATTCAGCTTTCT was tested. Which PBM binding z-score did it give?
Answer: The PBM binding z-score was -0.222.

Question: With ATATGTAGGTTAAGGGTCATTCACGTTGGTTCGC as the sequence, how does the PBM binding z-score read?
Answer: The PBM binding z-score was 5.72.

Question: How did the PBM binding z-score turn out when ATCGAAAGGTCGAAGGTGAGTATACCCACCCGAA was run?
Answer: Its PBM binding z-score is 4.3.

Question: ACTCGGCGGACAAAGGTCAGAGCTACGCCAGTGA was tested. Which PBM binding z-score did it give?
Answer: The PBM binding z-score was 3.34.

Question: With CGTCCAAGGTCATAGGAGGTCAGTGGAGACAGAT as the sequence, how does the PBM binding z-score read?
Answer: Its PBM binding z-score is 7.92.

Question: With GCTGCTAGGTCAGGTTGGTGAGCTAACGGGTACG as the sequence, how does the PBM binding z-score read?
Answer: Its PBM binding z-score is 1.04.

Question: For CAAACTCGGTCACCGGAAGGTCAAAGTCCGCATG, which PBM binding z-score is on record?
Answer: The PBM binding z-score was 4.53.

Question: With AGAATGAGGTTATACGTAGATCAGGGCAGAAAGT as the sequence, how does the PBM binding z-score read?
Answer: The PBM binding z-score was 2.33.

Question: Which PBM binding z-score does the source give for TCTATTAGTTGAAGGGCAATCGACGAGTCCGTTT here?
Answer: The PBM binding z-score was 0.797.

Question: Which PBM binding z-score does the source give for GCTAGTTGGTCAGTAGAAGGTCACACACCGGTCG here?
Answer: The PBM binding z-score was 1.88.

Question: For CTAACTAGGTCAGAACAGGACAGTGAAGGATGAT, which PBM binding z-score is on record?
Answer: The PBM binding z-score was 1.45.

Question: With TTACCAAGGTGAAAGCTCGTTGATGCACGCCTTG as the sequence, how does the PBM binding z-score read?
Answer: The PBM binding z-score was 0.225.

Question: For ATCGAAAGGTCGTAAGGTGAGTATACAGAAAGGC, which PBM binding z-score is on record?
Answer: The PBM binding z-score was 4.53.

Question: Which PBM binding z-score does the source give for TGAATGAGGTTAAAGATCAGCGAACGTGGCGTCG here?
Answer: The PBM binding z-score was 2.99.

Question: Which PBM binding z-score does the source give for GATACTGGGTCAAGGCCAGAGTACGCGTATTGAT here?
Answer: Its PBM binding z-score is 2.37.

Question: How did the PBM binding z-score turn out when TCATGTAGGTAAACAGGTGAAAGTCCGTAAGTTA was run?
Answer: The PBM binding z-score was 0.441.

Question: CCTCGTTGGTCAAGGTCACACACGCTATAGGTAC was tested. Which PBM binding z-score did it give?
Answer: Its PBM binding z-score is 4.27.

Question: TCTTGTAGATCAATAGAGGTTACGAAAGTGCGCT was tested. Which PBM binding z-score did it give?
Answer: Its PBM binding z-score is 1.11.

system: LXRa:RXRa (NR concentration 270 nM, RXRa partner concentration 90 nM); experiment: as above
Outline: as §1

Question: With TATACAGGGTCAAATGCCAGAGTACGAATGTCGA as the sequence, how does the PBM binding z-score read?
Answer: Its PBM binding z-score is 6.63.

Question: GTACCAAGGTGAATAGGTCGTTCATGAGTAGGCG was tested. Which PBM binding z-score did it give?
Answer: The PBM binding z-score was 1.02.

Question: For GCTTACGGGTCAAAGGTTCTAGCATGAATAGAAT, which PBM binding z-score is on record?
Answer: Its PBM binding z-score is 4.09.

Question: CTCAAAAGGTCGGTTGAGGTGAGTATACGGATAA was tested. Which PBM binding z-score did it give?
Answer: Its PBM binding z-score is 1.8.

Question: How did the PBM binding z-score turn out when GGAACGAGGGCAAGTTGATAACAGAGTTTGATGG was run?
Answer: Its PBM binding z-score is 0.307.

Question: For CCTGCTAGGTCATGGTCAGCCAATCTACAGTATG, which PBM binding z-score is on record?
Answer: Its PBM binding z-score is 2.66.

Question: How did the PBM binding z-score turn out when ACTCGGAGGACAAAGGTCGGAGCTACGCCAGTGA was run?
Answer: The PBM binding z-score was 1.18.

Question: For CCTACTGGGCCAAAAAGGTCAGTGATGCCGATAA, which PBM binding z-score is on record?
Answer: Its PBM binding z-score is 1.9.

Question: TGAATGAGGTTAAAGATCAGGGTACGTGGCGTCG was tested. Which PBM binding z-score did it give?
Answer: The PBM binding z-score was 2.35.

Question: GATGCAGGGTCAGCTAGAGGCCAGAGTATGGAAA was tested. Which PBM binding z-score did it give?
Answer: The PBM binding z-score was 2.59.

Question: TCTCGGAGGACACGAAAGGTCAAAGCTCGACATC was tested. Which PBM binding z-score did it give?
Answer: Its PBM binding z-score is 5.45.

Question: For ACTAGCAGGCCAAGTTTGTGTCACTCAAACAAAG, which PBM binding z-score is on record?
Answer: Its PBM binding z-score is -0.667.

Question: Which PBM binding z-score does the source give for CCTCGGAGGGCAGAAGGTCAGAGCTGTCCGCTTT here?
Answer: Its PBM binding z-score is 1.92.

Question: GCGGCTAGGTCAGGTTGGTCAGCTAACGGGTACG was tested. Which PBM binding z-score did it give?
Answer: Its PBM binding z-score is 0.573.

Question: CTCGAAAGGTCGGTTGAGGTGAGTATGCGGATAA was tested. Which PBM binding z-score did it give?
Answer: Its PBM binding z-score is 1.72.

Question: TCTAGTTGGTCAAAGGGCACACACTCGAAATGCG was tested. Which PBM binding z-score did it give?
Answer: The PBM binding z-score was 1.56.

Question: With TCATATAGGTAAAAGTTGAAAGTCGGTGTGGTAA as the sequence, how does the PBM binding z-score read?
Answer: Its PBM binding z-score is 1.21.

Question: Which PBM binding z-score does the source give for CAAACTAGGTCAAGAGGTCAAAGTGCGCTTCCCG here?
Answer: The PBM binding z-score was 6.47.

Question: How did the PBM binding z-score turn out when TTACCAAGCTGAAAGGTCGTTGATGCACGCCTTG was run?
Answer: Its PBM binding z-score is 0.94.

Question: For CTCGAAAGGTCGGCTGAGGTGAGTATACGGATAA, which PBM binding z-score is on record?
Answer: The PBM binding z-score was 2.47.

Question: ATATGTAGGCTAAGGGTCATTCAGGTTGGTTCGC was tested. Which PBM binding z-score did it give?
Answer: The PBM binding z-score was 3.76.

Question: Which PBM binding z-score does the source give for TCGAGTAGGTTACCAATCGGGCATTCAGCTTTCT here?
Answer: Its PBM binding z-score is 0.961.

Question: ATATGTAGGTTAAGGGTCATTCACGTTGGTTCGC was tested. Which PBM binding z-score did it give?
Answer: The PBM binding z-score was 4.91.

Question: For ATCGAAAGGTCGAAGGTGAGTATACCCACCCGAA, which PBM binding z-score is on record?
Answer: The PBM binding z-score was 3.8.

Question: How did the PBM binding z-score turn out when ACTCGGCGGACAAAGGTCAGAGCTACGCCAGTGA was run?
Answer: The PBM binding z-score was 3.79.

Question: For CGTCCAAGGTCATAGGAGGTCAGTGGAGACAGAT, which PBM binding z-score is on record?
Answer: Its PBM binding z-score is 7.55.

Question: GCTGCTAGGTCAGGTTGGTGAGCTAACGGGTACG was tested. Which PBM binding z-score did it give?
Answer: Its PBM binding z-score is 0.598.

Question: For CAAACTCGGTCACCGGAAGGTCAAAGTCCGCATG, which PBM binding z-score is on record?
Answer: Its PBM binding z-score is 5.04.

Question: For AGAATGAGGTTATACGTAGATCAGGGCAGAAAGT, which PBM binding z-score is on record?
Answer: The PBM binding z-score was 1.89.

Question: TCTATTAGTTGAAGGGCAATCGACGAGTCCGTTT was tested. Which PBM binding z-score did it give?
Answer: The PBM binding z-score was 0.889.

Question: For GCTAGTTGGTCAGTAGAAGGTCACACACCGGTCG, which PBM binding z-score is on record?
Answer: Its PBM binding z-score is 2.35.

Question: For CTAACTAGGTCAGAACAGGACAGTGAAGGATGAT, which PBM binding z-score is on record?
Answer: Its PBM binding z-score is 0.974.

Question: For TTACCAAGGTGAAAGCTCGTTGATGCACGCCTTG, which PBM binding z-score is on record?
Answer: Its PBM binding z-score is -0.099.

Question: For ATCGAAAGGTCGTAAGGTGAGTATACAGAAAGGC, which PBM binding z-score is on record?
Answer: Its PBM binding z-score is 3.79.

Question: For TGAATGAGGTTAAAGATCAGCGAACGTGGCGTCG, which PBM binding z-score is on record?
Answer: Its PBM binding z-score is 2.46.

Question: For GATACTGGGTCAAGGCCAGAGTACGCGTATTGAT, which PBM binding z-score is on record?
Answer: Its PBM binding z-score is 1.21.

Question: For TCATGTAGGTAAACAGGTGAAAGTCCGTAAGTTA, which PBM binding z-score is on record?
Answer: Its PBM binding z-score is 0.537.

Question: With CCTCGTTGGTCAAGGTCACACACGCTATAGGTAC as the sequence, how does the PBM binding z-score read?
Answer: Its PBM binding z-score is 4.25.

Question: Which PBM binding z-score does the source give for TCTTGTAGATCAATAGAGGTTACGAAAGTGCGCT here?
Answer: Its PBM binding z-score is 3.47.

From the supplement of paper PMC6555819
